The supplement of paper PMC3334620
Whole data set: some 33,000 sequences, median “E-score (-0.5 to 0.5)” near -0.035, cut for the highest 2% near 0.34. What follows is part of a selection rich in the highest values, with near analogues and random picks from the rest.

Target: T1, Mot3 (UniProt P54785)
T1 sequence: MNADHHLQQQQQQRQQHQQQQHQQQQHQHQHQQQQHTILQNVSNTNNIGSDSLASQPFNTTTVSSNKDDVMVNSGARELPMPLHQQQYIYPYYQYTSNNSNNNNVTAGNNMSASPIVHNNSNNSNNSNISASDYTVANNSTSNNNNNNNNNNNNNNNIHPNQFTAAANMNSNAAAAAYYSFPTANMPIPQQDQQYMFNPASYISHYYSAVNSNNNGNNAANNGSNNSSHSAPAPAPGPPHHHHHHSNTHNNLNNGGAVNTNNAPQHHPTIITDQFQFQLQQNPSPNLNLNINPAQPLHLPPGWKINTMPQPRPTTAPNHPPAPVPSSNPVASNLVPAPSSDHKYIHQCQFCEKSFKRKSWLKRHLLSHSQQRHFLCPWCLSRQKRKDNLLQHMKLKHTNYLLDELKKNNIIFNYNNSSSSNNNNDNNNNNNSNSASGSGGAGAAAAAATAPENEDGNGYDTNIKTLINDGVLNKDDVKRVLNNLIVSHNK
Assay: PBM E-score (8-mer binding enrichment) (E-score (-0.5 to 0.5)); higher = stronger / more preferred TF binding
Conditions: protein concentration: 200 nM; construct: GST-full length
Description: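 Universal 'all 10-mer' protein binding microarrays (Agilent AMADID 015681) probed with GST-tagged S. cerevisiae TFs (full-length or DBD) made by in vitro transcription/translation (PURExpress), about 100-200 nM. Bound TF was detected with fluorescent anti-GST. Each ungapped 8-mer (which stands for itself and its reverse complement) is scored by the PBM enrichment score (E-score), a modified Wilcoxon-Mann-Whitney statistic from -0.5 to +0.5, computed with the Universal PBM Analysis Suite. Scale: above 0.35 generally sequence-specific binding.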

Sequence	PBM E-score
GGGTACAA	-0.012
AAGATCTC	-0.0117
CACAGACC	0.0761
TAAGGCTA	0.129
AACCGTAG	-0.229
AAAAGGAA	0.36
CTCATGTC	0.191
GTGGCCTA	0.0303
CTTTGGCC	0.0624
ACAGGTAC	0.423
TCAGGTAA	0.324
CCTGTGCC	0.361
AAAAGGAC	0.171
GCTACCTA	0.0719
TAAAGCTA	0.19
CACACGTA	0.208
CGCAGGAC	-0.0456
CAGGCAGA	0.0294
AGCCTGAT	0.183
ACGCGCTG	0.184
CTTACATA	0.319
ACCCGTGC	-0.0819
AACACTGG	0.00047
TAGGCAGA	0.136
CCCCATAC	0.00082

Sequence	PBM E-score
GACCTTCA	-0.083
ATGCCTAG	0.199
GAGGAGGC	-0.0566
CGCAGGCA	0.482
CGCTGTTA	-0.0162
ATTTACAG	0.228
AATGTAAG	0.201
CGCACCTA	-0.125
AAGAGAAC	0.0546
AACACACA	0.34
GATAGGAA	0.197
AGTACATA	0.362
GCGGTAAC	0.063
ACACGTTG	0.305
GTGAGGAA	-0.106
CTATGCAA	0.0284
CAATTACC	0.12
TATTTACA	0.386
ACTTCTGA	-0.101
AAGTGCCT	0.48
AATACCCC	-0.248
ACCTAGGT	0.124
CACACACG	0.159
CGGCATCC	-0.0227
GAGGAAAA	0.0527

Sequence	PBM E-score
GCACAACA	0.35
CGCGTGAA	0.172
AGCGTGAA	-0.0361
ACCAACCG	-0.16
CGCTGGTC	-0.275
TCTGTACA	0.235
TACGCAAA	0.206
TAACATCA	0.25
CCTTAAGA	0.0196
GTGCGATA	-0.123
CGCGCTGC	-0.0871
TAATTACA	0.372
AGGCACCG	0.491
TAGCCAGA	-0.0655
GGAGACCC	-0.0421
ACATGTTG	0.368
CAAAGGCA	0.479
CGGAAATA	-0.206
ACAGGAAG	0.0333
AATGCCCG	-0.316
TGCAGACA	0.0246
CCAGGAGA	-0.238
CCACGATA	-0.107
GGCATGTA	0.376
CTACATAA	0.228

Sequence	PBM E-score
GCATTAGA	-0.0607
CATTCAGC	-0.12
ATAATTAC	0.258
CAGCCCGG	-0.239
GACACGAA	0.145
GGGCACAA	0.0559
AGAAACGA	0.0178
AACCTGTG	0.357
CCTGCAAC	0.144
GGAGCGCA	-0.281
CGGCACCC	-0.126
ATGTAATC	0.367
AATGTAAT	0.377
AGGCCTGA	-0.288
GAATTACA	0.366
CTGCAATC	-0.0301
CTTGCATC	-0.16
ACAGGCTG	0.0165
AAGTCCAC	-0.187
GACCAATC	-0.039
GTGTAGTA	0.292
ATCTGAAC	-0.219
CGCGTAAA	0.392
GTGGATGA	-0.0229
AATTCCGG	-0.0255

Sequence	PBM E-score
CGTCGTAA	0.0759
CGCTAAAG	-0.0919
TCTAGACA	0.167
AGTAGGAA	0.403
CTTCAAGC	-0.0397
CCACTCGA	-0.0827
ATCGCTTC	-0.178
CTCGAGCA	-0.0333
AAGACGGC	-0.265
AAGAGGCA	0.391
ATTACGTG	0.383
CCCTACAG	-0.128
CATACGCG	0.155
CCTGCATA	0.126
CGGCACGA	0.00099
ATTCCAGC	-0.168
ACTACACA	0.331
ATGACCAT	0.0148
AGCCTGAA	0.223
ATTTTACA	0.336
ACGTGTTA	0.351
TCGTAGAA	0.0868
CCAAAGTC	-0.189
AGCCATAC	-0.163
AGGTACGA	0.346

Sequence	PBM E-score
AGGGACCA	-0.201
GTCGTGCA	0.0491
TGTAGGAA	0.406
GTGTTGTA	0.283
AAGTACAT	0.265
ATGAACAT	0.252
CCGTGTTC	0.27
CCCATGTC	0.0657
TCTATTCA	0.165
GTATCCAA	-0.0981
ACCGGTGA	-0.16
CGGAAAGC	-0.151
CCTTGTAA	0.392
GTGGTCTA	-0.279
CCTGTCGC	-0.046
TTCCTAAA	0.408
AATACAAG	0.313
CATTCTCA	0.0726
CCCTACAC	0.187
AGACTGTA	-0.109
AGTTCCGG	-0.359
AACCTGGG	0.0477
CGCAGGTA	0.35
ATAGGATA	0.00177
TCAACCAA	0.0249

Sequence	PBM E-score
ACGTATCC	-0.129
ACCAGTAA	0.016
ACAGCCCA	-0.0365
AACATGAG	0.277
ATGGGGAG	-0.135
CGTGCTTC	0.0855
CTAGGCTC	0.043
AATAGGCA	0.479
ACACAGGC	0.354
ACGTACCT	0.292
CAAACGTG	0.0815
ATGAACCG	0.0149
GCCAGCGC	-0.236
TAGGAAAA	0.384
CTAGAACC	-0.0352
GGATGTTA	0.172
GATGTAAA	0.35
TATCAATA	0.134
CATGTCGC	0.175
GTATACAC	0.323
CTCGTGTA	0.353
AACATAGA	0.2
GATTTCGC	0.167
ATCAAAAC	-0.118
AAATTACT	0.138

Sequence	PBM E-score
AGGCAAGC	0.489
AAGACCAT	-0.234
GTTGTTAA	0.275
GCTTAACA	0.229
TATTTAAA	0.231
ATGCAAGG	-0.116
ATGCAAAG	0.128
AATGTACA	0.292
CTTCCTGA	-0.0128
ATGCCTGA	0.376
AGGAAACC	0.42
CCTCTTCA	-0.171
CGGAACGA	0.0162
CTGTAGGC	0.285
AGTGTAGA	0.151
CGAGCCAG	-0.0469
ATTACAAC	0.286
AGTTTACA	0.363
CGCATGGA	-0.0319
CCCATGTA	0.377
TAAAGGCA	0.481
GTGTAATA	0.375
ATGTGTTA	0.316
AATAGGTC	0.0378
TTCGGCAA	0.0952

Sequence	PBM E-score
CACGCTTC	0.146
ATTGCCTG	0.482
CAGTGTAG	0.154
ACGGTTGG	-0.106
CCATGTTA	0.339
GCCATGCA	-0.135
GATAGGCA	0.473
GAGTGTAA	0.249
CAACAGTC	-0.167
GAATTATA	0.0628
AGTTAGAG	-0.21
TGAGGGCA	-0.0148
AAGACCTG	-0.079
CCATGATC	-0.251
ACATGACT	0.211
CAGGAATG	-0.0291
GGGAAACC	-0.00353
CGCGTTAG	0.187
GACTGTAA	0.147
ACATGATC	0.385
AGAAGAGA	-0.102
AAGGGGGC	-0.138
CCGTGTAG	0.367
CCTGTTAA	0.297
CTAATTAC	0.289

Sequence	PBM E-score
GTATGTGA	0.0776
GGGAGGAA	-0.11
AAAGTGTC	0.0356
AACATGGA	0.312
GCAGGACC	-0.237
ATCTACAA	0.205
CCCGTGTA	0.376
AGTACCTG	0.378
CAGTTCCC	-0.174
ACAGGCTC	0.404
AGGCCTTC	-0.154
ATGTATAA	0.256
AAGAACGG	-0.266
CCGTGTTA	0.376
GACATACA	0.218
ACATGTTC	0.295
AAAAGGCA	0.478
AGCAGGTA	0.328
TAGGCATA	0.28
ATGTTAAT	0.338
ATGTAGAG	0.252
AAAACATT	0.187
TCAGGCGA	-0.0408
CGGAGGCC	-0.224
ACATGTAG	0.388

Sequence	PBM E-score
CTAGGCTA	-0.18
GACATATA	0.125
TTAAGGAA	0.398
AGGAACCC	0.444
CGGGGGGC	-0.295
GTAGGCTA	0.226
AGAGGAAC	0.0727
CTCTTTAC	0.177
CGGCACCA	-0.159
GCTTTACA	0.325
CGTGTTTA	0.346
TTAAGTAA	0.0348
ATACCTAC	0.156
GATTTACA	0.332
ACACGGTA	0.34
ACAAGGAA	0.263
GAGGGTGA	-0.208
ACGGAACT	-0.186
AGGGCACT	0.0516
CAAAGGTA	0.212
AAATAGCG	0.11
CCCGGTCG	-0.273
ATGTAATA	0.405
GGTGTTTA	0.0636
CTTTGTAA	0.355

Sequence	PBM E-score
ATCCATAG	-0.206
AGCAGGCA	0.483
GTGCCTTA	0.49
ACAAAGCC	0.0921
AGGCAAGA	0.477
ATGGAGGA	0.0248
CTACAGAC	0.0592
CATCAGGG	-0.0517
CGGTGTCC	-0.376
AGAGGTTA	0.0342
ACTCCAAG	-0.0115
ACTAGGCA	0.425
AGGTCGAG	-0.141
CTCGGCTA	-0.0141
ACAACATG	0.359
CCATCTCC	-0.26
CTCGTCGA	-0.0922
GTAGGTTA	0.22
ACGGTTTG	-0.0879
CGGAGGCA	0.375
GTCGGGAA	-0.104
AAGGTAAC	0.339
ATAGCGAT	-0.11
CCACAGGC	0.194
ATTACAGG	0.359

Sequence	PBM E-score
TGAAGCCA	-0.0204
GTTCTGGA	0.0443
ATCAGGAT	-0.12
CCAGGAAG	-0.078
ATCAGCTG	-0.0375
ACACGGTC	0.349
AAGGTACT	0.364
TGTAAACA	0.387
ACTTGCCG	-0.189
CACGCGCC	0.181
ATGCTCAG	0.15
ACACCCCG	-0.336
AGGAGGCG	-0.163
CAAGGCTC	0.0281
ATTTAACG	0.247
CATTCCGC	-0.146
GCCTGTTA	0.35
ACTACATC	0.173
CTACAGGA	0.242
ATCTGCCC	-0.0711
ACACTGAT	-0.138
GATCCTCC	-0.303
TGTTATAA	0.35
CTATGTTA	0.329
GGTGCTAA	-0.0828

Sequence	PBM E-score
AAGACATC	-0.0992
GACTGGAA	-0.213
TAGCTAGA	-0.0751
CTCACGAG	-0.266
CAGAGCCG	-0.157
GCAGTCAC	0.305
GCTACACA	0.253
ACTATCCA	-0.204
AGAGGAAA	0.0488
CCTTCAAG	0.351
GAAGTACC	0.00084
ATGCCCAA	-0.0977
TATACACA	0.364
ACGCACTG	0.00111
ATCGGCAT	-0.0895
TAAATGTA	0.346
GCACAACC	-0.0592
CTCCGTTC	-0.0461
TCCAGGGA	-0.212
GGAAGGCA	0.482
